According to PubChem BioAssay (EPA / NIEHS):
Several values for one entry are separate records, joined by “and”; a condition that tells them apart may be missing. Equal values may be shown once. A structure can be active in one record and inactive in another. Activity calls are given as the source filed them. How the source made its calls: active means hit-call score of the fitted dose curve at least 0.9, where 1 is the maximum; inactive means score below 0.9.

How the values were obtained:
[1] = read-out: Human Leukocyte Antigen - DR isotype (HLADR), HLA-DRA (gene 3122); assay: BSK_BE3C_HLADR: BioMAP Diversity Plus: BE3C Assay for Human Leukocyte Antigen - DR isotype (HLADR) Biomarker Activity (AID 2283032); conditions: primary human bronchial epithelial cells; actives raise or lower the signal
Procedure, shortened: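 Chemicals are dosed onto BE3C bronchial epithelial cultures of human origin and left 24 h. HLA-DR is then measured by ELISA, and the endpoint is fitted in both directions using DMSO as the activity baseline.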

[2] = read-out: Vascular cell adhesion molecule 1 (VCAM1), VCAM1 (gene 7412); assay: BSK_4H_VCAM1: BioMAP Diversity Plus: 4H Assay for Vascular cell adhesion molecule 1 (VCAM1) Biomarker Activity (AID 2283033); conditions: primary human endothelial cells (HUVEC); actives raise or lower the signal
Procedure, shortened: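 Chemicals are added to primary human umbilical vein endothelial cells. After 24 h, VCAM-1 levels are measured by ELISA. Values come from bidirectional fitting referenced to DMSO.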

[3] = read-out: Interferon-gamma inducible Protein 10 (IP10), CXCL10 (gene 3627); assay: BSK_BE3C_IP10: BioMAP Diversity Plus: BE3C Assay for Interferon-gamma inducible Protein 10 (IP10) Biomarker Activity (AID 2283034); conditions: primary human bronchial epithelial cells; actives raise or lower the signal
Procedure, shortened: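 IP-10 quantified by ELISA serves as the endpoint. Cells: primary human bronchial epithelium, read 24 h after compound addition. Activity is derived by bidirectional fitting with DMSO as negative control.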

[4] = read-out: Monokine induced gamma interferon (MIG), CXCL9 (gene 4283); assay: BSK_BE3C_MIG: BioMAP Diversity Plus: BE3C Assay for Monokine induced gamma interferon (MIG) Biomarker Activity (AID 2283035); conditions: primary human bronchial epithelial cells; actives raise or lower the signal
Procedure, shortened: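 hu bronchial epithelial 1° cells, 24 h cpd; MIG by ELISA; bidirectional fit, DMSO = baseline.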

[5] = read-out: Transforming growth factor beta 1 (TGFb1), TGFB1 (gene 7040); assay: BSK_BE3C_TGFb1: BioMAP Diversity Plus: BE3C Assay for Transforming growth factor beta 1 (TGFb1) Biomarker Activity (AID 2283036;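 further: TGF-b1 protein level measured by ELISA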); conditions: primary human bronchial epithelial cells; actives raise or lower the signal
Procedure, shortened: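 Bronchial epithelial primary cells are treated with test chemical, then TGF-b1 is quantified by ELISA after 24 hours. Values derive from bidirectional fitting against DMSO, with cytotoxicity checked by SRB staining in parallel cultures.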

[6] = read-out: Plasminogen activator inhibitor-1 (PAI1), SERPINE1 (gene 5054); assay: BSK_BE3C_PAI1: BioMAP Diversity Plus: BE3C Assay for Plasminogen activator inhibitor-1 (PAI1) Biomarker Activity (AID 2283037); conditions: primary human bronchial epithelial cells; actives raise or lower the signal
Procedure, shortened: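 Values derive from bidirectional fitting against DMSO baseline of PAI-1 levels, measured by ELISA in human bronchial epithelial cells 24 h after compound addition.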

[7] = read-out: urokinase plasminogen activator (uPA), PLAU (gene 5328); assay: BSK_BE3C_uPA: BioMAP Diversity Plus: BE3C Assay for urokinase plasminogen activator (uPA) Biomarker Activity (AID 2283038); conditions: primary human bronchial epithelial cells; actives raise or lower the signal
Procedure, shortened: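 Using confluent primary human lung bronchial epithelial cultures, we dosed chemicals, waited 24 h, then ran a uPA ELISA, fitting bidirectionally against DMSO.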

[8] = read-out: Interleukin-6 (IL6), IL6 (gene 3569); assay: BSK_CASM3C_IL6: BioMAP Diversity Plus: CASM3C Assay for Interleukin-6 (IL6) Biomarker Activity for (AID 2283040); conditions: primary human coronary artery smooth muscle cells; actives raise or lower the signal
[9] = read-out: Tissue plasminogen activator (tPA), PLAT (gene 5327); assay: BSK_BE3C_tPA: BioMAP Diversity Plus: BE3C Assay for Tissue plasminogen activator (tPA) Biomarker Activity (AID 2283041); conditions: primary human bronchial epithelial cells; actives raise or lower the signal;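 further: tPA level quantified by ELISA one day after compound addition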
Procedure, shortened: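 Gain- or loss-of-signal in tPA, measured by ELISA, derived by bidirectional fitting against DMSO. Cells: human primary bronchial epithelial; read at 24 h after chemical dosing.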

[10] = read-out: Interleukin-8 (IL8), CXCL8 (gene 3576); assay: BSK_CASM3C_IL8: BioMAP Diversity Plus: CASM3C Assay for Interleukin-8 (IL8) Biomarker Activity (AID 2283042); conditions: primary human coronary artery smooth muscle cells; actives raise or lower the signal;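 further: IL-8 protein level quantified by ELISA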
[11] = read-out: Human Leukocyte Antigen - DR isotype (HLADR), HLA-DRA (gene 3122); assay: BSK_CASM3C_HLADR: BioMAP Diversity Plus: CASM3C Assay for Human Leukocyte Antigen - DR isotype (HLADR) Biomarker Activity (AID 2283043); conditions: primary human coronary artery smooth muscle cells; actives raise or lower the signal;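 further: cell-surface HLA-DR protein level quantified by ELISA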
[12] = read-out: Macrophage colony-stimulating factor (MCSF), CSF1 (gene 1435); assay: BSK_CASM3C_MCSF: BioMAP Diversity Plus: CASM3C Assay for Macrophage colony-stimulating factor (MCSF) Biomarker Activity (AID 2283044); conditions: primary human coronary artery smooth muscle cells; actives raise or lower the signal;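 further: M-CSF protein amount quantified by ELISA after 24 h exposure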
[13] = read-out: Low-density lipoprotein receptor (LDLR), LDLR (gene 3949); assay: BSK_CASM3C_LDLR: BioMAP Diversity Plus: CASM3C Assay for Low-density lipoprotein receptor (LDLR) Biomarker Activity (AID 2283045); conditions: primary human coronary artery smooth muscle cells; actives raise or lower the signal;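 further: LDLR protein level on the cell surface quantified by ELISA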
[14] = read-out: Monocyte Chemoattractant Protein-1 (MCP1), CCL2 (gene 6347); assay: BSK_CASM3C_MCP1: BioMAP Diversity Plus: CASM3C Assay for Monocyte Chemoattractant Protein-1 (MCP1) Biomarker Activity (AID 2283046); conditions: primary human coronary artery smooth muscle cells; actives raise or lower the signal;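 further: MCP-1 level quantified by ELISA 24 h after dosing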
[15] = BSK_CASM3C_Proliferation: Cell Proliferation Assessment in the BioMAP Diversity Plus: CASM3C Assay (AID 2283047); conditions: primary human coronary artery smooth muscle cells;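 further: sulforhodamine B total protein stain as relative cell number at 560 nm; sub-confluent cells exposed 48 h before staining; fitted both ways against DMSO so gain or loss of cell number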
[16] = read-out: Monokine induced gamma interferon (MIG), CXCL9 (gene 4283); assay: BSK_CASM3C_MIG: BioMAP Diversity Plus: CASM3C Assay for Monokine induced gamma interferon (MIG) Biomarker Activity (AID 2283048); conditions: primary human coronary artery smooth muscle cells; actives raise or lower the signal;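 further: MIG protein level measured by ELISA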
[17] = read-out: serum amyloid A (SAA), SAA1 (gene 6288); assay: BSK_CASM3C_SAA: BioMAP Diversity Plus: CASM3C Assay for serum amyloid A (SAA) Biomarker Activity (AID 2283049); conditions: primary human coronary artery smooth muscle cells; actives raise or lower the signal;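 further: SAA protein level quantified by ELISA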
[18] = BSK_CASM3C_SRB: Viability Assessment in the BioMAP Diversity Plus: CASM3C Assay (AID 2283050); conditions: primary human coronary artery smooth muscle cells;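 further: total protein by SRB staining as cytotoxicity measure in parallel cultures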
[19] = read-out: Thrombomodulin, THBD (gene 7056); assay: BSK_CASM3C_Thrombomodulin: BioMAP Diversity Plus: CASM3C Assay for Thrombomodulin Biomarker Activity (AID 2283051); conditions: primary human coronary artery smooth muscle cells; actives raise or lower the signal;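 further: thrombomodulin protein level measured by ELISA 24 h after dosing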
[20] = read-out: Urokinase-type plasminogen activator receptor (uPAR), PLAUR (gene 5329); assay: BSK_BE3C_uPAR: BioMAP Diversity Plus: BE3C Assay for Urokinase-type plasminogen activator receptor (uPAR) Biomarker Activity (AID 2283039); conditions: primary human bronchial epithelial cells; actives raise or lower the signal;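 further: uPAR protein level measured by ELISA on the cells; cells exposed to compound for one day before measurement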
Procedure, shortened: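 Steps: dose human primary bronchial epithelial cells, incubate 24 h, measure uPAR by ELISA, then fit gain- or loss-of-signal response bidirectionally relative to DMSO.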

Measured: AC50

C[C@]12CC[C@@H]3c4ccc(O)cc4CC[C@H]3[C@@H]1C[C@@H](O)[C@@H]2O
active: [12] 8120 nM
not listed: [20]
inactive: all other assays above

O=C1NS(=O)(=O)c2ccccc21
not listed: [20]
inactive: all other assays above

CS(=O)(=O)c1ccc([C@@H](CC2CCCC2)C(=O)Nc2cnccn2)cc1Cl
active: [3] 31000 nM | [6] 29200 nM | [15] 26900 nM
not listed: [20]
inactive: all other assays above

O=C(c1ccccc1)c1ccccc1
not listed: [20]
inactive: all other assays above

CN(C)c1ccc(C(=C2C=CC(=[N+](C)C)C=C2)c2ccccc2)cc1
inactive: [5] | [6] | [9]
active: [1] 16.2 nM | [2] 16 nM | [3] 202 nM | [4] 561 nM | [7] 958 nM | [8] 103 nM | [10] 1980 nM | [11] 39.2 nM | [12] 825 nM | [13] 32.3 nM | [14] 61.5 nM | [15] 553 nM | [16] 1170 nM | [17] 16.8 nM | [18] 296 nM | [19] 758 nM

CC[N+](CC)(CC)Cc1ccccc1
active: [8] 87.5 nM
not listed: [20]
inactive: all other assays above

OCC(F)(F)C(F)(F)C(F)(F)C(F)(F)C(F)(F)C(F)(F)C(F)(F)C(F)(F)C(F)(F)C(F)(F)C(F)(F)F
active: [1] 251 nM and 154 nM | [3] 218 nM
inactive: [2] | [3] | [4] | [6] | [7] | [8] | [9] | [10] | [11] | [12] | [13] | [14] | [15] | [16] | [17] | [18] | [19]

CCCCCCCCCCCCCCCCCC[N+](C)(C)Cc1ccccc1
inactive: [5] | [6] | [9]
active: [1] 2050 nM | [2] 2800 nM | [3] 4270 nM | [4] 5770 nM | [7] 10000 nM | [8] 4870 nM | [10] 12600 nM | [11] 3450 nM | [12] 5500 nM | [13] 6530 nM | [14] 5290 nM | [15] 2740 nM | [16] 15400 nM | [17] 2720 nM | [18] 2750 nM | [19] 2560 nM

Cc1cccc2c1ccc1ccccc12
not listed: [20]
inactive: all other assays above

O=C(NCc1ncc(C(F)(F)F)cc1Cl)c1c(Cl)cccc1Cl
inactive: all assays above

CN(C)CCOC(c1ccccc1)c1ccccc1
active: [2] 2030 nM
not listed: [12]
inactive: all other assays above

C=CC(=C)CC/C=C(\C)CCC=C(C)C
inactive: all assays above
